# Assays:
# [1] = target: T1, Serine/threonine-protein kinase 3 (Homo sapiens) (UniProt Q13188); conditions: at 1 µM
# T1 sequence (whole entry): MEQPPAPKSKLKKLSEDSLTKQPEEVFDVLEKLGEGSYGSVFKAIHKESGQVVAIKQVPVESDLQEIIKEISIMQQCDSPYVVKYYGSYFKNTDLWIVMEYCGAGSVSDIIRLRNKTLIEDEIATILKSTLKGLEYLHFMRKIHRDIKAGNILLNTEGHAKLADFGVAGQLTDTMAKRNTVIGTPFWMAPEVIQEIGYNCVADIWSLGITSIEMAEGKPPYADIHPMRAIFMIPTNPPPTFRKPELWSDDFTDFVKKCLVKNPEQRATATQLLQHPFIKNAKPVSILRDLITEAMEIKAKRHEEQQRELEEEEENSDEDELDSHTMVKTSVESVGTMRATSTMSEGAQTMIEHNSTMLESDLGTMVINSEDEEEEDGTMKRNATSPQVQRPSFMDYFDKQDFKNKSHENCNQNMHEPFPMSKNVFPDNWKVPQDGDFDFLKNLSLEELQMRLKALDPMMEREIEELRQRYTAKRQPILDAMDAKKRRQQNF
# [2] = target: T1, Serine/threonine-protein kinase 3 (Homo sapiens); conditions: at 10 µM
# [3] = target: Serine/threonine-protein kinase 24 (Homo sapiens) (UniProt Q9Y6E0); conditions: at 10 µM
# [4] = target: T2, Tyrosine-protein kinase Mer (Homo sapiens) (UniProt Q12866); conditions: at 1 µM
# T2 sequence (whole entry): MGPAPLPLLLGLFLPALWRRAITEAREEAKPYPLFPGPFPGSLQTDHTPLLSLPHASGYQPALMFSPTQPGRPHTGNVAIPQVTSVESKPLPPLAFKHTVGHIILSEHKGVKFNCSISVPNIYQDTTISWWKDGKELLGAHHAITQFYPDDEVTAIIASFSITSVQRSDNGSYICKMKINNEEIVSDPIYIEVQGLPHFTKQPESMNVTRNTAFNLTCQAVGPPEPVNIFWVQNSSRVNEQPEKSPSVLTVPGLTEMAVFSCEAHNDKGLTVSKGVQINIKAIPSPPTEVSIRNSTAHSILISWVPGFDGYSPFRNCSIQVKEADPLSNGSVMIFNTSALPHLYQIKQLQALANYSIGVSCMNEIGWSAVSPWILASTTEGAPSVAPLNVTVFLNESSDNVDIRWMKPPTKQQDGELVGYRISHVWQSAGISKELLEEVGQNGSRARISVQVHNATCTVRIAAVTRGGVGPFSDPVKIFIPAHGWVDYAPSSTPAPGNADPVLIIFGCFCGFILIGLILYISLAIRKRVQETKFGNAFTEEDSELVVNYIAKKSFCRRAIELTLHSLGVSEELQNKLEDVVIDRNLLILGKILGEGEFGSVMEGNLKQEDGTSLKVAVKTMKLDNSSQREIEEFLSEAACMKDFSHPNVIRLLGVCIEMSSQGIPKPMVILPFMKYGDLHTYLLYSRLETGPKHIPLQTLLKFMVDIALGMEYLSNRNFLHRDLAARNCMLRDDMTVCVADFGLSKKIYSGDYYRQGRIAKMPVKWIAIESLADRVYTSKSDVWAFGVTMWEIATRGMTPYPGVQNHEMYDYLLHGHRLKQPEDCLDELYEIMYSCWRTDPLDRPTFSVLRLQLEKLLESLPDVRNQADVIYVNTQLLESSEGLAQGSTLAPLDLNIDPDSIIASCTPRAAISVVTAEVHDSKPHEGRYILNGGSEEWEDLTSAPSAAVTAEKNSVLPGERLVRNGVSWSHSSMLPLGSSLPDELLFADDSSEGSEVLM
# [5] = target: T2, Tyrosine-protein kinase Mer (Homo sapiens); conditions: at 10 µM
# [6] = target: Hepatocyte growth factor receptor (Homo sapiens) (UniProt P08581); conditions: at 1 µM
# [7] = target: Hepatocyte growth factor receptor (Homo sapiens) (UniProt P08581); conditions: at 10 µM
# [8] = target: MAP kinase-interacting serine/threonine-protein kinase 2 (Homo sapiens) (UniProt Q9HBH9); conditions: at 1 µM
# [9] = target: MAP kinase-interacting serine/threonine-protein kinase 2 (Homo sapiens) (UniProt Q9HBH9); conditions: at 10 µM
# [10] = target: T3, Muscle, skeletal receptor tyrosine-protein kinase (Homo sapiens) (UniProt O15146); conditions: at 10 µM
# T3 sequence (whole entry): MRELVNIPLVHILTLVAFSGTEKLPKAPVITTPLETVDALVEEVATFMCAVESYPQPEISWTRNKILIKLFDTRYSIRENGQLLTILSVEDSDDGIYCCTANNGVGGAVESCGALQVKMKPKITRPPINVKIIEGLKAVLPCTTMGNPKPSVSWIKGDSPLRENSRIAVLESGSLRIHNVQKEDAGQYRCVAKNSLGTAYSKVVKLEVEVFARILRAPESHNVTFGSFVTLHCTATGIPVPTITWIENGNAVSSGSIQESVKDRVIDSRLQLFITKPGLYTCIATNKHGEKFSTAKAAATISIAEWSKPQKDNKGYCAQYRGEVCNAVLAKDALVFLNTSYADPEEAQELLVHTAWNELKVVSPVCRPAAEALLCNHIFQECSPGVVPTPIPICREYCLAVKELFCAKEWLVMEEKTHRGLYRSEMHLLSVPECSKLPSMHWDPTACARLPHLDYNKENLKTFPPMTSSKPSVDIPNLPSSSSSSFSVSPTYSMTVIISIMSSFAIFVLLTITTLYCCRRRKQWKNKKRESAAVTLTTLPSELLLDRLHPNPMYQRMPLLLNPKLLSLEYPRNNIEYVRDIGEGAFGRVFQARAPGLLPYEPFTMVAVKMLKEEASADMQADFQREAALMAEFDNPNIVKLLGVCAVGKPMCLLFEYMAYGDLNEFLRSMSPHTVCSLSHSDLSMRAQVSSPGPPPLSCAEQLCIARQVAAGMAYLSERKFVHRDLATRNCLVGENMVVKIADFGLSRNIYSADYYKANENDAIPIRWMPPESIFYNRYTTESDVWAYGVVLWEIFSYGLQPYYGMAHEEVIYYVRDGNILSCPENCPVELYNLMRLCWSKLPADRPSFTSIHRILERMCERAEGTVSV
# [11] = target: T4, Serine/threonine-protein kinase Nek11 (Homo sapiens) (UniProt Q8NG66); conditions: at 1 µM
# T4 sequence (whole entry): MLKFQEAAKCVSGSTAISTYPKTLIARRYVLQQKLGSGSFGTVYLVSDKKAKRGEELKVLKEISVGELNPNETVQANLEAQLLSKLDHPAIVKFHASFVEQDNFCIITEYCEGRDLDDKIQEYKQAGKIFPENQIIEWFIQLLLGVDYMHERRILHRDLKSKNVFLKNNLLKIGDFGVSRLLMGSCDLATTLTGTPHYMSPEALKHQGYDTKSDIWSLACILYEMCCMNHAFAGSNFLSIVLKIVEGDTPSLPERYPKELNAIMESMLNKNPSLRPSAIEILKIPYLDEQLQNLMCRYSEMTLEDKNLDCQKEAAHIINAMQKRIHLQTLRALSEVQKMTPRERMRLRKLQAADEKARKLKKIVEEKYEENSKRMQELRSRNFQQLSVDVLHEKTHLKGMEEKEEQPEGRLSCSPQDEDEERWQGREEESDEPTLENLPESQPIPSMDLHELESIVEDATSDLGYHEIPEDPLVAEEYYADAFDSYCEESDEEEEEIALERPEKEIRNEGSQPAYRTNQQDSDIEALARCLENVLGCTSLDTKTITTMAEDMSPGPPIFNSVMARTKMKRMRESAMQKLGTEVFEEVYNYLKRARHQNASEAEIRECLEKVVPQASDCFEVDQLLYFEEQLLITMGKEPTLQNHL
# [12] = target: T4, Serine/threonine-protein kinase Nek11 (Homo sapiens); conditions: at 10 µM
# [13] = target: T5, Serine/threonine-protein kinase Nek2 (Homo sapiens) (UniProt P51955); conditions: at 1 µM
# T5 sequence (whole entry): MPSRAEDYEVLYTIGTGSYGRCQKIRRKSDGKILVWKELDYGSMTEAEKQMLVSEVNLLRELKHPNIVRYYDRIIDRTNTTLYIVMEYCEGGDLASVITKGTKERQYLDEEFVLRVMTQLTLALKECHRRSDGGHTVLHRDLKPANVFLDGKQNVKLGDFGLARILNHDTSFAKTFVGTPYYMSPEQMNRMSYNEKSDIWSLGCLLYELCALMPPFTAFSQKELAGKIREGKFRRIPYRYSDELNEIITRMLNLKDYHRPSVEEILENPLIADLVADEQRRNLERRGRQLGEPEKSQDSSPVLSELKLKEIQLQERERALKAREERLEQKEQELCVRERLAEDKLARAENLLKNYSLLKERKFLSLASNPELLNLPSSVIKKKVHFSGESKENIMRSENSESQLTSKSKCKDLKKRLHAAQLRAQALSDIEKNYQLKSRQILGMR
# [14] = target: T5, Serine/threonine-protein kinase Nek2 (Homo sapiens); conditions: at 10 µM
# [15] = target: T6, Serine/threonine-protein kinase Nek3 (Homo sapiens) (UniProt P51956); conditions: at 1 µM
# T6 sequence (whole entry): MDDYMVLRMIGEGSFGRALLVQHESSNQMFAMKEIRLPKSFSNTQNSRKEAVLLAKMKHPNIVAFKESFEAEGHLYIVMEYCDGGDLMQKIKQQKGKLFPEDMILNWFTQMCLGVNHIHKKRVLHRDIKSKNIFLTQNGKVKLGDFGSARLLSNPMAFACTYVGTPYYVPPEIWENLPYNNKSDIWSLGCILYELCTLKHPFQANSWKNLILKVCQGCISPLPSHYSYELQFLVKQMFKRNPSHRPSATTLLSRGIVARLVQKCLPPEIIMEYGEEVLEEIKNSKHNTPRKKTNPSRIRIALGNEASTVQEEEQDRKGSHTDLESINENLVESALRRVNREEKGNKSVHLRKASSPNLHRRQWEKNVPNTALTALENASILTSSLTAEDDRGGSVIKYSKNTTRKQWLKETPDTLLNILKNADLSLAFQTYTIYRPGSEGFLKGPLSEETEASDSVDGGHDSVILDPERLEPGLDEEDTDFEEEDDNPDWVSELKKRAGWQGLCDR
# [16] = target: T6, Serine/threonine-protein kinase Nek3 (Homo sapiens); conditions: at 10 µM
# [17] = target: Serine/threonine-protein kinase tousled-like 2 (Homo sapiens) (UniProt Q86UE8); conditions: at 1 µM
# [18] = target: Serine/threonine-protein kinase tousled-like 2 (Homo sapiens) (UniProt Q86UE8); conditions: at 10 µM
# [19] = target: Serine/threonine-protein kinase 24 (Homo sapiens) (UniProt Q9Y6E0); conditions: at 1 µM
# [20] = target: T3, Muscle, skeletal receptor tyrosine-protein kinase (Homo sapiens); conditions: at 1 µM
# Chain of Serine/threonine-protein kinase tousled-like 2 (Homo sapiens) (Q86UE8 whole entry, looked up): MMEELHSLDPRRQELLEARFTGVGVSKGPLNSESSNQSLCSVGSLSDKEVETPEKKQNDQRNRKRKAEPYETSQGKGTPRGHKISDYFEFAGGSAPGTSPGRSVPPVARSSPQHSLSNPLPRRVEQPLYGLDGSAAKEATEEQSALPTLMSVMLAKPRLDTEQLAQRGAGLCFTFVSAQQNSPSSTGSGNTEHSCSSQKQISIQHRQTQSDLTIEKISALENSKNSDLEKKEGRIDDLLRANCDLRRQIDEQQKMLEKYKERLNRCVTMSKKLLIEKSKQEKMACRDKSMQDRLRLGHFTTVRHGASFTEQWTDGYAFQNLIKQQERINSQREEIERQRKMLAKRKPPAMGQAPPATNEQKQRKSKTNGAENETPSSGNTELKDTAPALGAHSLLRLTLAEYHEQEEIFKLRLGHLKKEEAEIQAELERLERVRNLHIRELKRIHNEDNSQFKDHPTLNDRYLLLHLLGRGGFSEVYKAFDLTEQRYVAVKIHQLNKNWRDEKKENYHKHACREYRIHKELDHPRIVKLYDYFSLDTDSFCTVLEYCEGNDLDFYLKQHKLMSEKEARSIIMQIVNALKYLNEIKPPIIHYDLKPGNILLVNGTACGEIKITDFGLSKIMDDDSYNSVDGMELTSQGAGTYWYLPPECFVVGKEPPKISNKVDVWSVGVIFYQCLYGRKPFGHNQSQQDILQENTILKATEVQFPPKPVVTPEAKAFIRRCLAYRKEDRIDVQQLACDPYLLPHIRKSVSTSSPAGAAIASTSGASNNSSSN
# Chain of Hepatocyte growth factor receptor (Homo sapiens) (P08581 whole entry): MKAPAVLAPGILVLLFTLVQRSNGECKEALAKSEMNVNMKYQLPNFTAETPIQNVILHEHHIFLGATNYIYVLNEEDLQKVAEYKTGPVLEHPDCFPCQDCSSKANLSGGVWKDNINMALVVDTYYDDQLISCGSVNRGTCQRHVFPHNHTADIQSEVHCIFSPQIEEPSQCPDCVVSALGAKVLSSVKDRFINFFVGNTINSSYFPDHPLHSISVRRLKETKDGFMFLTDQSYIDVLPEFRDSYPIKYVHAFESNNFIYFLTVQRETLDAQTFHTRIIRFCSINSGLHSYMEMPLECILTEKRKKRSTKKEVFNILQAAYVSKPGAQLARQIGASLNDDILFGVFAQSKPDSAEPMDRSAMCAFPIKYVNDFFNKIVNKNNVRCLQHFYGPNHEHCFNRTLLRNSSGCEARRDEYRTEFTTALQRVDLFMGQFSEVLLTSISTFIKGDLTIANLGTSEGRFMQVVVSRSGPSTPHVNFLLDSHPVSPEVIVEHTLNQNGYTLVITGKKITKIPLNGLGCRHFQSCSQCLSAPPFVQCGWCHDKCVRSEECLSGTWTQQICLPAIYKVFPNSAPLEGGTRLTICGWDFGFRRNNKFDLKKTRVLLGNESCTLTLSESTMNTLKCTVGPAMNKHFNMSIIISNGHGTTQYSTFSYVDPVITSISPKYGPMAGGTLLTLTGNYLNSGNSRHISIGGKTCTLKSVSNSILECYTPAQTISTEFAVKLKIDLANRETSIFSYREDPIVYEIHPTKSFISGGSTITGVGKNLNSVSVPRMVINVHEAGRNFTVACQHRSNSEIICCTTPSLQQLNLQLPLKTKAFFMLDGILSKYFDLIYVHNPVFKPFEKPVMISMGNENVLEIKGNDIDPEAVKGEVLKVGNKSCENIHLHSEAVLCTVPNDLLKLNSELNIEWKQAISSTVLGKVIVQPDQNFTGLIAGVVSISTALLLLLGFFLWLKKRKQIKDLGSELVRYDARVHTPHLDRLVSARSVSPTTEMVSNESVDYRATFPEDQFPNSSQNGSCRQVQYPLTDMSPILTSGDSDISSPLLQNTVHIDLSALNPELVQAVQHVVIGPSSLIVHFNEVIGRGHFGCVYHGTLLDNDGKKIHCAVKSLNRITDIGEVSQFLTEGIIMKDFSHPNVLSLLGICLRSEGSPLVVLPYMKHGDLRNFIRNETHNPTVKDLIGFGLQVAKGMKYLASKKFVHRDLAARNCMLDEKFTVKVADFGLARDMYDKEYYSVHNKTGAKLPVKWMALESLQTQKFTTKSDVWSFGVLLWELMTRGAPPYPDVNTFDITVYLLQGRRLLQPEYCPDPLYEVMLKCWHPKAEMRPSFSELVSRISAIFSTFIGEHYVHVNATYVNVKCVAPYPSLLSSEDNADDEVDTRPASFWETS
# Chain of Serine/threonine-protein kinase 24 (Homo sapiens) (Q9Y6E0 whole entry, looked up): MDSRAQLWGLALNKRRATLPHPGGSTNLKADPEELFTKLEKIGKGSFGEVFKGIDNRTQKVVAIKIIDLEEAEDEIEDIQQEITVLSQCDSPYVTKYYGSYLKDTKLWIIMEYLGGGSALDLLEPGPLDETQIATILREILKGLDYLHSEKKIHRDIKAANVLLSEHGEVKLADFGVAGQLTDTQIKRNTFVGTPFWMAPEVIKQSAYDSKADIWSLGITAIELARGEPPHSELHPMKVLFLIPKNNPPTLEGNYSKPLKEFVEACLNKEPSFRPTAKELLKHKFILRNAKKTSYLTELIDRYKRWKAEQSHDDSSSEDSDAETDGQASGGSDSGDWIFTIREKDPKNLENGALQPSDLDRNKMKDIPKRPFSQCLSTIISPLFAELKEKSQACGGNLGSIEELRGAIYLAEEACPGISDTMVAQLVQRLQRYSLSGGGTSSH
# Chain of MAP kinase-interacting serine/threonine-protein kinase 2 (Homo sapiens) (Q9HBH9 whole entry, looked up): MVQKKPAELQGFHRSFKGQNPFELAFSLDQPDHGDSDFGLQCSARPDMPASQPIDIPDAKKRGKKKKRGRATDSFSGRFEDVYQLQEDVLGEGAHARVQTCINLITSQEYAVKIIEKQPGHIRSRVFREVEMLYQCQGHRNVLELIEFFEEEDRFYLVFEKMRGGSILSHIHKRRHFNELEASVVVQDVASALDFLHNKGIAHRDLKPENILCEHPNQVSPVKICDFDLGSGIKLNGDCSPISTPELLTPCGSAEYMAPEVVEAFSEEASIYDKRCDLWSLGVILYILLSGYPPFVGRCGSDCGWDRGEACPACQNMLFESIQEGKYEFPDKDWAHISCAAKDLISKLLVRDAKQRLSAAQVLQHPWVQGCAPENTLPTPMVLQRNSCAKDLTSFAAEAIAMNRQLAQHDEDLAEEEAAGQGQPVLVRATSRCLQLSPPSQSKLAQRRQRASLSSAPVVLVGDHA
Compound,residual activity [1],residual activity [2],residual activity [3],residual activity [4],residual activity [5],residual activity [6],residual activity [7],residual activity [8],residual activity [9],residual activity [10],residual activity [11],residual activity [12],residual activity [13],residual activity [14],residual activity [15],residual activity [16],residual activity [17],residual activity [18],residual activity [19],residual activity [20]
Nc1n[nH]c2nnc(-c3c(-c4ccccc4)nn4ccccc34)cc12,79%,91%,15%,86%,57%,78%,88%,96%,101%,86%,107%,97%,91%,86%,83%,87%,89%,82%,–,–
c1ccc(-c2n[nH]c3c2oc2ccccc23)cc1,–,–,67%,95%,70%,87%,70%,80%,24%,0%,–,–,91%,99%,–,–,98%,86%,66%,14%
Cc1cc2ncc(-c3ccccc3)nc2cc1C,88%,95%,83%,107%,90%,87%,134%,–,–,75%,97%,93%,92%,105%,–,93%,103%,99%,65%,101%
O=C1NC(=O)c2cc(Nc3ccc(F)cc3)c(Nc3ccc(F)cc3)cc21,100%,68%,54%,105%,93%,89%,59%,106%,86%,3%,70%,93%,77%,94%,109%,81%,101%,85%,68%,34%
Cc1cncc2cccc(S(=O)(=O)N3CCCN(C(=O)CN)C[C@H]3C)c12,–,–,71%,79%,21%,84%,123%,–,72%,67%,88%,86%,78%,92%,–,–,–,82%,61%,90%
c1ccc2c(-c3ccncc3)c[nH]c2c1,103%,81%,69%,100%,73%,–,68%,35%,9%,82%,89%,67%,78%,88%,–,–,103%,85%,61%,88%
Oc1ccc(Nc2nc(-c3ccc(Cl)cc3)cs2)cc1,101%,76%,102%,100%,90%,138%,110%,96%,80%,91%,72%,40%,116%,97%,106%,111%,104%,103%,94%,112%
COc1cc2ncnc(Nc3ccc(O)c(Br)c3)c2cc1OC,97%,70%,43%,69%,16%,86%,72%,10%,6%,63%,50%,64%,73%,83%,106%,81%,86%,76%,54%,77%
Cc1cccc(-c2[nH]c(C(C)(C)C)nc2-c2ccc3c(c2)OCO3)n1,–,94%,72%,107%,97%,–,–,–,–,87%,80%,107%,88%,95%,–,–,96%,95%,79%,98%
Cc1cc(Nc2nc(-c3ccccc3)nc3ccccc23)n[nH]1,55%,11%,10%,19%,1%,94%,65%,–,61%,4%,66%,50%,–,66%,76%,78%,62%,17%,59%,21%
c1ccc(-c2n[nH]cc2-c2ccnc3ccccc23)nc1,88%,88%,65%,98%,85%,108%,90%,109%,98%,79%,98%,96%,82%,101%,–,–,96%,99%,66%,105%
Nc1ccc2ncnc(NCCc3ccc(Oc4ccccc4)cc3)c2c1,100%,72%,72%,95%,62%,124%,80%,105%,74%,49%,68%,55%,114%,101%,81%,109%,111%,100%,99%,92%
Cn1cc(/C=C2\C(=O)Nc3ccc(S(N)(=O)=O)cc32)c2ccccc21,27%,6%,63%,22%,16%,84%,–,80%,72%,28%,83%,90%,79%,26%,72%,19%,87%,43%,69%,69%
CCN(CC)C(=O)c1ccc(Nc2nc(OCC3CCCCC3)c3nc[nH]c3n2)cc1,66%,7%,16%,15%,0%,45%,9%,–,44%,4%,67%,41%,68%,11%,47%,18%,–,–,63%,32%

# From ChEMBL document CHEMBL2218924, “A broad activity screen in support of a chemogenomic map for kinase signalling research and drug discovery” (Biochem J, 2013)
